The panel holds about 83,000 compounds, 20% with a hit somewhere; the sample as a whole holds those more often.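 Method: cells in 96-well plates; compound added at one concentration; 48 h incubation; percent growth measured; values under 10 scored active.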 The source made the active and inactive calls.
Assays:
Assay in all cases: NCI-60 one-dose screen, 48 h (100 = growth as untreated, 0 = no growth, -100 = all killed)
Settings in all cases: 10 µM unless noted
NCI-H23 lung = tested on: NCI-H23 lung
NCI-H226 lung = tested on: NCI-H226 lung
NCI-H322M lung = tested on: NCI-H322M lung
HOP-62 NSCLC = tested on: HOP-62 NSCLC
NCI-H460 lung = tested on: NCI-H460 lung
HOP-92 NSCLC = tested on: HOP-92 NSCLC
NCI-H522 lung = tested on: NCI-H522 lung
A549/ATCC NSCLC = tested on: A549/ATCC NSCLC
786-0 renal = tested on: 786-0 renal
COLO 205 colon = tested on: COLO 205 colon

Measured: growth

O=C(Cc1ccc(/C=C/C(=O)c2ncc[nH]2)cc1)Nc1ccc(Br)cc1
inactive: NCI-H23 lung 34.8% | NCI-H226 lung 46.5% | NCI-H322M lung 58.1% | HOP-92 NSCLC 77.4% | NCI-H522 lung 13.2% | A549/ATCC NSCLC 39.4% | COLO 205 colon 20.7%
active: HOP-62 NSCLC 3.97% | NCI-H460 lung -3.31% | 786-0 renal -27%

CCCCCCCC(=O)SCC/C=C/[C@@H]1CC(=O)NCc2cccc(n2)C2=N[C@@](C)(CS2)C(=O)N[C@@H](C(C)C)C(=O)N1
active: NCI-H522 lung -1.71% | COLO 205 colon -41.6%
inactive: NCI-H23 lung 41.7% | NCI-H226 lung 68.9% | NCI-H322M lung 15.6% | HOP-62 NSCLC 12.3% | NCI-H460 lung 20% | HOP-92 NSCLC 38% | A549/ATCC NSCLC 15.4% | 786-0 renal 54%

COc1ccc(-c2nc(N)ncc2Oc2ccccc2OC)c(O)c1
active: COLO 205 colon 2.73%
inactive: NCI-H23 lung 38.8% | NCI-H226 lung 73.5% | NCI-H322M lung 50.5% | HOP-62 NSCLC 27.9% | NCI-H460 lung 16.4% | HOP-92 NSCLC 49.2% | NCI-H522 lung 28.7% | A549/ATCC NSCLC 35.7% | 786-0 renal 37%

COc1ccc2c(c1OC)C(=O)O[C@@H]2[C@H]1c2c(c(C#CC#Cc3ccc(F)c(F)c3)c3c(c2OC)OCO3)CCN1C
inactive: NCI-H23 lung 90.3% | NCI-H226 lung 95.1% | NCI-H322M lung 88.8% | HOP-62 NSCLC 68% | NCI-H460 lung 103% | HOP-92 NSCLC 82.3% | NCI-H522 lung 86.5% | A549/ATCC NSCLC 67.8% | 786-0 renal 93% | COLO 205 colon 84.7%

CC1CCC(n2cnc3c(Cl)ncnc32)O1 (stereo not given)
inactive: NCI-H23 lung 89.5% | NCI-H226 lung 95.9% | NCI-H322M lung 86.3% | HOP-62 NSCLC 91.2% | NCI-H460 lung 101% | HOP-92 NSCLC 75.5% | NCI-H522 lung 82.9% | A549/ATCC NSCLC 106% | 786-0 renal 98.1% | COLO 205 colon 104%

CC(=O)Oc1ccccc1C(=O)N=C1[Se]CCN1C(=O)c1ccccc1OC(C)=O
active: NCI-H23 lung 0.294% | NCI-H226 lung -48.4% | NCI-H322M lung -21.7% | HOP-62 NSCLC -48.1% | NCI-H460 lung -7.43% | HOP-92 NSCLC -72.4% | NCI-H522 lung -6.48% | A549/ATCC NSCLC -52.6% | 786-0 renal -95.8% | COLO 205 colon -26.9%

COc1cc(NC2CCC(=O)N2c2ccc(Cl)cc2Cl)cc(OC)c1OC (stereo not given)
inactive: NCI-H23 lung 99.4% | NCI-H226 lung 99.9% | NCI-H322M lung 97.3% | HOP-62 NSCLC 103% | NCI-H460 lung 102% | HOP-92 NSCLC 83.1% | NCI-H522 lung 99.9% | A549/ATCC NSCLC 99.4% | 786-0 renal 103% | COLO 205 colon 97.7%

CCN(CC)c1cc2oc3cc(N)cc(=N)c-3nc2cc1C
inactive: NCI-H23 lung 13.9% | NCI-H226 lung 84.9% | NCI-H322M lung 91.7% | HOP-62 NSCLC 65.3% | NCI-H460 lung 74.6% | HOP-92 NSCLC 82.1% | NCI-H522 lung 43.4% | A549/ATCC NSCLC 26.1% | 786-0 renal 62.6% | COLO 205 colon 20.8%

NC(=O)c1n[nH]n2c1nc(=O)c1c3c(sc12)CCCC3
inactive: NCI-H23 lung 101% | NCI-H226 lung 91.4% | NCI-H322M lung 101% | HOP-62 NSCLC 96.5% | NCI-H460 lung 109% | HOP-92 NSCLC 91.7% | NCI-H522 lung 102% | A549/ATCC NSCLC 92.7% | 786-0 renal 106% | COLO 205 colon 103%

O=C(Nc1ccc(Nc2ncnc3sc4c(c23)CCOC4)cc1)Nc1ccc(Cl)c(C(F)(F)F)c1
inactive: NCI-H23 lung 86% | NCI-H226 lung 103% | NCI-H322M lung 102% | HOP-62 NSCLC 116% | NCI-H460 lung 99.7% | HOP-92 NSCLC 89% | NCI-H522 lung 66.5% | A549/ATCC NSCLC 99.3% | 786-0 renal 107% | COLO 205 colon 104%

Nc1c2c(c(O)c3c1=C(CO)C=N3)=NCCS2
active: NCI-H23 lung -43.9% | NCI-H226 lung -85.9% | NCI-H322M lung -96% | HOP-62 NSCLC -79.3% | NCI-H460 lung -60.5% | HOP-92 NSCLC -71.2% | NCI-H522 lung -46.4% | A549/ATCC NSCLC -72% | 786-0 renal -82.6% | COLO 205 colon -72.8%

CCOc1cc2ncc(C#N)c(Nc3ccc(F)c(Cl)c3)c2cc1NC(=O)/C=C/CN(C)C
active: NCI-H23 lung -28.5% | NCI-H226 lung -56.5% | NCI-H322M lung 0.98% | HOP-62 NSCLC -27.7% | NCI-H460 lung -44% | HOP-92 NSCLC -30% | NCI-H522 lung -57.5% | A549/ATCC NSCLC -30.6% | 786-0 renal -68.5% | COLO 205 colon -83.2%

COc1ccc(C2CC(=O)c3c(O)c(OC)c(OC)c(OC)c3O2)cc1O (stereo not given)
inactive: NCI-H23 lung 33.8% | NCI-H226 lung 89.2% | NCI-H322M lung 44.3% | HOP-62 NSCLC 61.9% | HOP-92 NSCLC 79.5% | NCI-H522 lung 13.1% | A549/ATCC NSCLC 28.7% | 786-0 renal 49% | COLO 205 colon 67.3%
active: NCI-H460 lung 3.01%

CCN(CC)C(=O)C[N+](C)(C)CCOC(c1ccccc1)c1ccccc1
inactive: NCI-H23 lung 95.2% | NCI-H226 lung 102% | NCI-H322M lung 104% | HOP-62 NSCLC 103% | NCI-H460 lung 109% | HOP-92 NSCLC 113% | NCI-H522 lung 105% | A549/ATCC NSCLC 101% | 786-0 renal 102% | COLO 205 colon 112%

O=C(O)c1ccc2c(c1)nc(Nc1cccc(Cl)c1)c1ccncc12
inactive: NCI-H460 lung 14.7% | A549/ATCC NSCLC 27.8% | 786-0 renal 17.5%
active: NCI-H23 lung 2.72% | NCI-H226 lung 3.78% | NCI-H322M lung -25.5% | HOP-62 NSCLC -1.83% | HOP-92 NSCLC -20.3% | NCI-H522 lung -35.7% | COLO 205 colon -16.8%

Cc1nc2cc(-c3nn(C(C)C)c4ncnc(N)c34)ccc2o1
active: NCI-H23 lung -0.166% | NCI-H226 lung -20.5% | NCI-H322M lung -23.2% | HOP-62 NSCLC -36.3% | NCI-H460 lung 3.28% | HOP-92 NSCLC -40.4% | NCI-H522 lung -11.5% | A549/ATCC NSCLC -29.2% | 786-0 renal -29.5% | COLO 205 colon -24.9%

NN1C(=O)CSC1=S
inactive: NCI-H23 lung 97.5% | NCI-H226 lung 100% | NCI-H322M lung 98.9% | HOP-62 NSCLC 81.7% | NCI-H460 lung 105% | HOP-92 NSCLC 102% | NCI-H522 lung 73.3% | A549/ATCC NSCLC 65.5% | 786-0 renal 99.2% | COLO 205 colon 107%

COc1ccc(C2OC(c3cc(-c4cc5ccccc5o4)nn3-c3ccccc3)=NN2C(C)=O)cc1 (stereo not given)
inactive: NCI-H23 lung 92.5% | NCI-H226 lung 91% | NCI-H322M lung 97.9% | HOP-62 NSCLC 91.4% | NCI-H460 lung 104% | HOP-92 NSCLC 74.1% | NCI-H522 lung 83.4% | A549/ATCC NSCLC 102% | 786-0 renal 92.9% | COLO 205 colon 103%

COc1cc2c(cc1OCCCN1Cc3ccc(OCCCCC(=O)N4CCC(CCN5CCCC5)CC4)cc3C1)N=C(N)C21CCCC1
inactive: NCI-H23 lung 84.5% | NCI-H226 lung 106% | NCI-H322M lung 107% | HOP-62 NSCLC 79.9% | NCI-H460 lung 102% | HOP-92 NSCLC 78.7% | NCI-H522 lung 50.7% | A549/ATCC NSCLC 85% | 786-0 renal 85.4% | COLO 205 colon 42.4%

Cc1ccc(-c2nc3ccc(Cl)cn3c2NC2CCCCC2)o1
inactive: NCI-H23 lung 81.3% | NCI-H226 lung 84.5% | NCI-H322M lung 93.1% | HOP-62 NSCLC 87% | NCI-H460 lung 97.6% | HOP-92 NSCLC 73.1% | NCI-H522 lung 57.3% | A549/ATCC NSCLC 79.5% | 786-0 renal 87.8% | COLO 205 colon 79.6%

CC(C)(C)CC(C)(C)Nc1c(-c2c(O)c3ccccc3oc2=O)nc2c(Cl)cc(C(F)(F)F)cn12
inactive: NCI-H23 lung 103% | NCI-H226 lung 97.5% | NCI-H322M lung 94% | HOP-62 NSCLC 92.5% | NCI-H460 lung 107% | HOP-92 NSCLC 87.7% | NCI-H522 lung 81.4% | A549/ATCC NSCLC 85.5% | 786-0 renal 97% | COLO 205 colon 112%

CCc1nc2cc(/C=C/C(=O)NO)ccc2c(=O)n1CCc1ccc(OC)cc1
inactive: NCI-H23 lung 24.5% | NCI-H226 lung 50% | NCI-H322M lung 29.9% | HOP-62 NSCLC 16.6% | NCI-H460 lung 13% | HOP-92 NSCLC 22.5% | NCI-H522 lung 15.2% | A549/ATCC NSCLC 24.1% | 786-0 renal 21%
active: COLO 205 colon -2.84%

O=c1sn(-c2cccc3ccccc23)c(=O)n1Cc1ccccc1
inactive: NCI-H23 lung 100% | NCI-H226 lung 96.8% | NCI-H322M lung 102% | HOP-62 NSCLC 76.6% | NCI-H460 lung 101% | HOP-92 NSCLC 89.3% | NCI-H522 lung 74.4% | A549/ATCC NSCLC 70.7% | 786-0 renal 107% | COLO 205 colon 89.8%

CO[C@H]1C[C@@H]2CC[C@@H](C)[C@@](O)(O2)C(=O)C(=O)N2CCCC[C@H]2C(=O)O[C@H]([C@H](C)C[C@@H]2CC[C@@H](OP(C)(C)=O)[C@H](OC)C2)CC(=O)[C@H](C)/C=C(\C)[C@@H](O)[C@@H](OC)C(=O)[C@H](C)C[C@H](C)\C=C/C=C/C=C/1C
inactive: NCI-H23 lung 57.5% | NCI-H226 lung 40.9% | NCI-H322M lung 54.5% | HOP-62 NSCLC 28.5% | NCI-H460 lung 40.4% | HOP-92 NSCLC 36.2% | NCI-H522 lung 31.8% | A549/ATCC NSCLC 34.6% | 786-0 renal 53.3% | COLO 205 colon 52.6%

NC(=O)N1N=C(c2ccc(Cl)cc2)CC1c1cn(-c2ccccc2)nc1-c1ccc(Cl)cc1 (stereo not given)
active: 786-0 renal -7.43%
inactive: NCI-H23 lung 56.5% | NCI-H226 lung 30.1% | NCI-H322M lung 63.1% | HOP-62 NSCLC 37.8% | NCI-H460 lung 41.9% | HOP-92 NSCLC 49.7% | NCI-H522 lung 56.9% | A549/ATCC NSCLC 41.3% | COLO 205 colon 81.9%

Cc1cc(N(CCNc2ccnc3cc(Cl)ccc23)Cc2ccc3c(c2)OCO3)nc(N2CCN(C)CC2)n1
active: HOP-62 NSCLC 0.334% | HOP-92 NSCLC -10.2% | NCI-H522 lung 7.7% | 786-0 renal -6.41% | COLO 205 colon -67.1%
inactive: NCI-H23 lung 56.6% | NCI-H226 lung 75.7% | NCI-H322M lung 41.5% | NCI-H460 lung 18.2% | A549/ATCC NSCLC 26%

From PubChem BioAssay (NCI)
